D1 agonist – human D1 receptor agonism | AID 504660 | 1% of 360,000 active | activation, % at 2 µM | HEK293 T-REx D1 cells, calcium flux, agonist mode
Target sequence (P21728 whole entry, looked up): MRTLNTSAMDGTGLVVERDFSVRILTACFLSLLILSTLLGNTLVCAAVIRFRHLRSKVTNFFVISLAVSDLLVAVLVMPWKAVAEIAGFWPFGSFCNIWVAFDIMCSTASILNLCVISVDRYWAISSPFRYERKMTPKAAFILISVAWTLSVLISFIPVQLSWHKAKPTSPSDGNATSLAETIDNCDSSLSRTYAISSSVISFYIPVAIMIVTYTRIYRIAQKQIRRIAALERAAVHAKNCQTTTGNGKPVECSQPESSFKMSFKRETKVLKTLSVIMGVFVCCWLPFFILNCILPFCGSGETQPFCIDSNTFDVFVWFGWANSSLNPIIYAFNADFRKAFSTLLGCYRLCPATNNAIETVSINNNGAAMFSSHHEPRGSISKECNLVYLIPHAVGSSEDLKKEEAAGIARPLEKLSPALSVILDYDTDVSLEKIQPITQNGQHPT
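Inducible HEK293 T-REx D1 cells, force-coupled to calcium signalling, were plated at 4000 cells/well with tetracycline and held overnight at 30 C. After no-wash calcium dye loading, compound-evoked calcium rise over 180 s flagged agonists.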
TRHR agonist – TRH receptor (human) agonism. activation, % at 2 µM. 0.18% of 360,000 active. P34981. TRHR cells, calcium flux fluo-8, FDSS agonist mode
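In this calcium-flux screen, cells bearing human TRHR are dye-loaded with fluo-8, baselined for 10 cycles, then exposed to library compounds; positive kinetic calcium responses during the agonist phase mark hits, with TRH as control.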
TRHR PAM – allosterically enhances the human TRH receptor. P34981. 0.66% of 360,000 active. enhancement, % at 2 µM. TRHR cells, fluo-8 calcium fluorescence, EC20 TRH enhancement; in the data active = enhancement above about 30%
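Enhancer read-out: after compound pinning and an initial kinetic agonist-mode read, an EC20 of TRH (10 nM final) was injected and fluo-8 calcium signal (Ex 480/Em 530) followed at 1 s/cycle for 100 cycles in TRHR-expressing cells.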
USP1-UAF1 inh – blocks the human USP1/UAF1 deubiquitinase complex. O94782. recombinant USP1/UAF1, Ub-Rhodamine cleavage fluorescence. Potency, µM (series often up to 57.1 µM), usual class: inhibitors. 0.23% of 390,000 active; active = well fitted inhibition curve with a large enough effect; inconclusive = small, poorly fitted or top-dose-only effect; inactive = no such curve, though single readings can be large or run the other way; also: nearly all actives have a fitted effect of over 60% in size
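Step one: compound is pinned into 1nM USP1/UAF1 in HEPES pH 7.8 buffer with TCEP. Step two: 15 min room-temperature incubation. Step three: Ub-Rho (150nM final) starts cleavage, tracked by fluorescence over six one-minute reads.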
D1 potentiator – human D1 dopamine receptor positive modulation; HEK293 TREx D1 cells, calcium flux, dopamine EC20 potentiation; potentiation, % at 10 µM; 0.036% of 360,000 active; in the data active = potentiation above about 30%
D1 antagonist – antagonists of human D1 dopamine receptor. P21728. HEK293 TREx D1 cells, calcium flux, dopamine EC80; hits give low values. activity change, negative = inhibition, % at 10 µM. 3.2% of 360,000 active. AID 504652; in the data active = activity change below about -30%
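Antagonism measured as reduced calcium response to an EC80 dopamine addition following 180 s compound pre-read; cells were inducible HEK293 Trex D1 plated overnight at 30 C, read kinetically at 1 cycle/sec.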
Of the large screens only hits and unclear results are named; the others gave an inactive call; ! = repeats disagree. Sampled rows, rich in hits. Any-hit rate of the full collection: about 4.4%. Rule as the data show it, unless noted: active = activation above about 30%; inactive = the rest.

CCOc1ccc(-c2c(C(=O)N/N=C(\C)c3cccs3)nnn2-c2nonc2N)cc1	D1 agonist 44
O=C(CSc1nnnn1-c1ccc(O)cc1)c1cc2ccccc2o1	D1 agonist 32.3
COc1ccc(NC(=O)Cc2noc3ccc(C)cc23)cc1Cl	D1 antagonist -30.9
Cc1nccn1CCOc1ccccc1Cl	D1 antagonist -34.5
O=C(Nc1ccc(Cl)cc1C(F)(F)F)C(Sc1nnc(-c2cccs2)o1)c1ccccc1 (configuration not stated)	none
Cc1nc2sc(C(=O)c3ccccc3)c(N)c2c(C)c1C	none
O=C(Nc1ccc(N2CCOCC2)c(F)c1)c1cccs1	D1 antagonist -38.5
CCCn1c(N2CCN(C)CC2)nc2c1c(=O)[nH]c(=O)n2C	D1 antagonist -30.6
c1ccc(CNc2c3c(nc4ncnn24)CCC3)cc1	D1 antagonist -53
O=C(NCCS(=O)(=O)N1CCN(c2ccc(F)cc2)CC1)c1ccco1	D1 antagonist -42.3
CSc1ncc(C(=O)NCc2cccc(Br)c2)c(-c2ccccc2)n1	none
CC(=O)Nc1c(C(=O)Nc2cccc(C)c2)nnn1-c1ccc(C)cc1	D1 antagonist -34
O=C(Nc1ccc(N2CCN(C(=O)c3ccccc3)CC2)c(Cl)c1)c1ccco1	D1 antagonist -33
CCN1CCN(CC(=O)Nc2ccc(Cl)c(S(=O)(=O)N(C)C)c2)CC1	none
O=C(CN1C(=O)c2ccccc2C1=O)NC1CCCCC1	none
CCn1cnc2c(Nc3ccc(CC(=O)N=C(N)N)cc3)nc(C#N)nc21	none (no result: USP1-UAF1 inh)
CCN(CC)CCCNC(=O)CSc1nc(-c2ccc(F)cc2)cc(C(F)(F)F)n1	D1 antagonist -41
Fc1cccc(CNc2ncnc3ccc(-c4ccoc4)cc23)c1	none (no result: USP1-UAF1 inh)
CN(C)S(=O)(=O)c1cc(NC(=O)CN2CCN(c3ccccc3F)CC2)ccc1Cl	D1 antagonist -32
CCOC(=O)C1(CCc2ccccc2)CCN(Cc2cc(OC)c(OC)cc2OC)CC1	D1 antagonist -36.7
CC[C@H](C)[C@@H]1NC(=O)c2cc([N+](=O)[O-])cc(I)c2NCC[C@@H](C(N)=O)NC(=O)[C@H](CCCN=C(N)N)NC1=O	none
Nc1nonc1-n1nnc(C(=O)N/N=C/c2ccc3c(c2)OCO3)c1-c1ccccc1	none
CCOc1cc(C(=O)OCC(=O)c2cc(C)n(CC3CCCO3)c2C)ccc1OCC(=O)N1CCOCC1 (configuration not stated)	TRHR PAM 38
COc1ccc(S(=O)(=O)NCC2CCCN(Cc3ccccc3C)C2)cc1 (configuration not stated)	D1 antagonist -30
Cc1ccc2[nH]c3c(c2c1)CN(C(=O)CN1CCSCC1)CC3	none (no result: USP1-UAF1 inh)
C=CCc1cc(F)c(S(=O)(=O)N2CCN(S(=O)(=O)c3ccc4c(c3)OCCO4)CC2)cc1F	none (no result: USP1-UAF1 inh)
CCOC(=O)N1CCN(Cc2nc3cc(NC(=O)c4ccc([N+](=O)[O-])cc4)ccc3n2C(C)C)CC1	none
Cc1ccc(C)c(N2CCN(CCCNC(=O)c3cnn(-c4cccc(Cl)c4)c3C3CCN(C(=O)OC(C)(C)C)CC3)CC2)c1	none
O=C(CN1C(=O)COc2ccc(S(=O)(=O)N3CCOCC3)cc21)N1CCN(c2ccccc2F)CC1	TRHR PAM 33
COc1cccc(CNC(=O)Cn2ncn3nc(-c4cccs4)cc3c2=O)c1	none
C/C(=N\Nc1ncnc2sc(C)c(C)c12)c1ccccn1	D1 agonist 281.4, TRHR agonist 55.0, USP1-UAF1 inh inconclusive
Cc1ccc(C(=O)c2oc3ccccc3c2NC(=O)c2cc(-c3ccccc3)on2)cc1	none
O=C(NCc1ccco1)c1ccc2c(c1)N(Cc1ccc(F)cc1)C(=O)c1ccccc1S2(=O)=O	none
O=C(Nc1cccc(F)c1)C1CCN(S(=O)(=O)c2ccc3[nH]c4c(c3c2)CCCCC4)CC1	D1 antagonist -32
CN1CCN(C2=Nc3cc(F)ccc3Cc3ccccc32)CC1	D1 antagonist -84 (no result: USP1-UAF1 inh)
COc1ccc(C)cc1NC(=O)C1CCCN(S(=O)(=O)c2ccc3[nH]c(=O)ccc3c2)C1 (configuration not stated)	TRHR PAM 46.8!
CCOC(=O)c1cc(NC(=O)c2ccccc2)c(=O)n2c1oc1ccc(Cl)cc12	none
COC(=O)c1cc(Nc2nc3ccccc3nc2NS(=O)(=O)c2ccc(C)cc2)ccc1Cl	D1 antagonist -30.7
Cc1cc(C)c2c(c1)-c1c(ssc1=S)C(C)(C)N2C(=O)CSc1nncn1C	D1 agonist 39
COc1cc(CCNC2=CC(=O)c3ncccc3C2=O)ccc1O	USP1-UAF1 inh 17.8µM (no result: D1 agonist, TRHR agonist, TRHR PAM, D1 potentiator, D1 antagonist)
Cc1ccc(S(=O)(=O)c2cn(Cc3ccccc3)c3cc(N4CCCCC4)c(F)cc3c2=O)cc1	none
COc1ccc(-c2csc(NC(=O)c3ccccc3NS(=O)(=O)c3ccc(F)c(F)c3)n2)cc1	D1 antagonist -49
CC1CCCCC1NS(=O)(=O)c1ccc(S(=O)(=O)N2CCN(CCC#N)CC2)cc1 (configuration not stated)	D1 antagonist -35
O=S(=O)(c1cccs1)N1CCN(c2ccnc3cc(Cl)ccc23)CC1	none
CCOc1ccc(C(=O)NCC2CCCO2)cc1OCC (configuration not stated)	none
CC(=O)c1c(O)cc(O)cc1CC(=O)O	D1 antagonist -57.6
CC(C)(C)c1nnc2sc(SCC(=O)NCc3ccco3)nn2c1=O	D1 antagonist -32 (no result: D1 potentiator)
COc1ccc(CCNc2ccc(S(=O)(=O)N3CCN(C)CC3)cc2[N+](=O)[O-])cc1	D1 antagonist -32
CN(CCCNC(=O)CCC(=O)N1CCOc2ccc(Cl)cc21)Cc1ccccc1	D1 antagonist -31
CCOC(=O)c1ccc(NC(=O)Cc2noc3ccc(C)cc23)cc1	USP1-UAF1 inh inconclusive
O=C(CSc1nc2cc(Cl)ccc2s1)c1cc2ccccc2o1	USP1-UAF1 inh 28µM (no result: D1 antagonist)
COc1ccccc1NCC(O)COc1ccc(C(C)(C)C)cc1 (configuration not stated)	none
COc1ccc(-c2nnc(SCC(=O)Nc3cccc(F)c3)s2)cc1	none
Cc1ccc(S(=O)(=O)NC(C)(C)CN2CCNCC2)cc1	none
COc1ccccc1N1CCN(C(=S)NC(=O)c2ccc([N+](=O)[O-])cc2)CC1	none (no result: D1 agonist, TRHR agonist, TRHR PAM, D1 potentiator, D1 antagonist)
CCOC(=O)c1sc(NC(=O)Nc2cccc(Cl)c2)cc1C	D1 antagonist -46
N#Cc1cccc(CN2CCC(=O)N([C@H](CO)Cc3ccccc3)CC2)c1	D1 antagonist -45

Bioassay records: PubChem BioAssay, National Center for Advancing Translational Sciences (NCATS)
